Screen size: about 6,200 compounds; about 2,900 (47%) were called active. So high a share suggests a set chosen from earlier hits. This is one part of the list. Unmarked numbers belong to inactive results. Rule as the data show it: active = inhibition above about 50%; inactive = the rest.
Assay: Mycobacterium tuberculosis growth inhibition, primary screen (AID 1259343)
Conditions: inhibition: at 10 µM, hits give high values; outcome: 10 uM

Row | SMILES | inhibition
1 | Cc1cc(=O)[nH]c(-n2nc(-c3cccs3)cc2NC(=O)c2ccco2)n1 | 99.9% (active)
2 | CCOC(=O)C(=O)N1CCC(c2nc(-c3ccc(F)c(F)c3)no2)CC1 | 75.8% (active)
3 | CC(=O)c1ccc(OCC(=O)NC(C)c2ccc(CC(C)C)cc2)cc1 (configuration not stated) | 46.8%
4 | Clc1ccc(-c2nn3c4cc(N5CCNCC5)ccc4nc3c3ccccc23)cc1 | 92.9% (active)
5 | c1ccc(-c2noc(CCCc3c[nH]c4ccccc34)n2)cc1 | 71.6% (active)
6 | Cc1nnc(SCc2cccc3ccccc23)[nH]c1=O | 88.9% (active)
7 | O=C(COc1ccc2ccccc2c1)N1CCC(Nc2ccccc2)CC1 | 3.84%
8 | O=C(O)c1ccccc1CSc1ccc(N2CCCCC2)cc1 | 34.9%
9 | CC1NC(=S)N(c2cccc(Oc3ccncc3)c2)C1=O (configuration not stated) | 11.8%
10 | C=CCN(C(=O)c1cccc(OC)c1)c1nc2ccccc2s1 | -37.8%
11 | c1ccc(OCCCCn2nnc3ccccc32)cc1 | 21.5%
12 | COc1ccc(-c2nc(C=CC(=O)N3CCCC4CCCCC43)cs2)cc1 (configuration not stated) | 62.1% (active)
13 | C=CCN=c1scc(-c2ccc(Br)cc2)n1N=Cc1cccnc1 | -5.61%
14 | Oc1ccc(C=Nn2c(-c3ccco3)csc2=Nc2ccc(F)cc2F)c(O)c1 | 6.26%
15 | O=C(NC1CCS(=O)(=O)C1)c1ccc(Br)o1 (configuration not stated) | 10.7%
16 | OCC1(CCOc2ccccc2)CCN(Cc2cc3ccccc3o2)CC1 | 28.8%
17 | Cc1cc(=O)[nH]c(-n2nc(C3CC3)cc2NC(=O)C(C)(C)Oc2ccc(Cl)cc2)n1 | 98.2% (active)
18 | CSCCC(=O)N1CCCC(C(=O)Nc2ccc(-c3cccc(F)c3)cc2)C1 (configuration not stated) | 36.2%
19 | O=C1N(Cc2ccccc2)C(c2ccc(C(F)(F)F)cc2)C1(F)F (configuration not stated) | 79.7% (active)
20 | Cc1nc2scc(-c3cccs3)c2c(=O)n1-n1cccc1 | 87.8% (active)
21 | Cc1cc(C)n(-c2nc3c(c(=O)n2CC(=O)NC2CCCC2)CCCC3)n1 | 88.4% (active)
22 | Cc1nc(-c2cc(Br)cs2)sc1C(=O)O | 19.5%
23 | CC(NC(=O)c1cccs1)c1ccc(Cl)s1 (configuration not stated) | -37.7%
24 | O=C1N(c2ccc(Cl)cc2)C(c2ccc3c(c2)OCO3)C1(F)F (configuration not stated) | 78.8% (active)

Row | SMILES | inhibition
25 | O=C(NCc1ccccc1)c1coc(Br)c1 | 41.6%
26 | O=C(O)c1cc(-c2cccc(F)c2)n2nc(-c3ccccc3)cc2n1 | 34.3%
27 | COc1cccc(-c2ccccc2NC(=O)C2CCN(Cc3cccc(C)n3)CC2)c1 | 99.6% (active)
28 | COc1ccc2cc(C(=O)C3CCCN(C(=O)CCC(=O)c4ccc(F)cc4)C3)ccc2c1 (configuration not stated) | 87.2% (active)
29 | O=C(NCc1ccccc1)c1c(O)nc2sccn2c1=O | 63.3% (active)
30 | CC1(C)OC(=O)C(=C2C3C4CC5C2C2C3CC4C52)C(=O)O1 (configuration not stated) | 35.6%
31 | O=c1c(Cl)c(Cl)cnn1CCOc1ccc(Br)cc1 | 33.5%
32 | NC(=S)N=C1CCN(c2ccccc2)N1 | 93.8% (active)
33 | CCc1c(C)nc(-n2nc(C)cc2NC(=O)c2cc(OC)cc(OC)c2)[nH]c1=O | 101% (active)
34 | Cc1cc(C2=NNC(=NC3CCCC3)SC2)c(C)n1Cc1ccco1 | 99.4% (active)
35 | CCc1c(C)nc(-n2nc(C)cc2NC(=O)/C=C/c2ccc(OC)c(OC)c2)[nH]c1=O | 99.3% (active)
36 | c1coc(-c2nnc(SCc3nnc(-c4cccs4)o3)o2)c1 | -25.9%
37 | O=C1c2cccc(O)c2CCN1Cc1ccc(Br)cc1 | 19.3%
38 | COc1ccc(-c2cn3c(C(=O)Nc4nccs4)csc3n2)cc1 | 10.8%
39 | COc1ccc(-c2ccc(NC(=O)c3cccnc3)c(C)c2)c(OC)c1OC | 40.8%
40 | Cc1cc(=O)[nH]c(-n2nc(C)cc2N)n1 | 101% (active)
41 | Cc1cc(Br)c2c(c1)C1(OCCO1)C(=O)N2 | -4.59%
42 | CCc1ccc(NC(=O)C(C)n2cc(C(F)(F)F)ccc2=O)cc1 (configuration not stated) | 49.6%
43 | Nc1nc(-c2ccc(Oc3ccccc3)cc2)cs1 | 17.5%
44 | FC(F)(F)c1cc(NCC2CC2)c2ccccc2n1 | 8.13%
45 | O=C(Nc1ccc(Cl)c(Cl)c1)c1occc1COc1ccccc1 | 32.6%
46 | Cc1ccccc1-c1nnc(CN2CCCC3CCCC32)o1 (configuration not stated) | 59% (active)
47 | COc1ccc(-c2nc(CN3CCN(c4nc5ccccc5s4)CC3)c(C)o2)c(OC)c1 | 15.8%
48 | O=C1NC(=S)C(=Cc2ccc(-c3nc4ccccc4s3)o2)S1 | 77.4% (active)

Row | SMILES | inhibition
49 | FC(F)Sc1ccc(NC(=S)NN2CCCCC2)cc1 | 28.6%
50 | Nc1nc(-c2cccs2)cs1 | 76% (active)
51 | COc1ccc(CCCc2n[nH]c(=S)o2)cc1 | 99.7% (active)
52 | CCc1c(C)nc(-n2nc(C)cc2NC(=O)c2ccccc2SC)[nH]c1=O | 100% (active)
53 | S=c1[nH]nc(-c2ccc(Cl)cc2)o1 | 41.4%
54 | O=c1c(Cl)c(Cl)cnn1-c1ccc(NC2CC2)c(Cl)c1 | 91.2% (active)
55 | C=C(C)c1cccc(C(C)(C)NC(=O)Nc2ncccn2)c1 | -1.81%
56 | O=C(O)C1Nc2ccc(Br)cc2C2C=CCC12 (configuration not stated) | 84.2% (active)
57 | CC(C)(C)c1ccc(C(=O)Nc2nnc(-c3cccnc3)o2)cc1 | 97.4% (active)
58 | O=C(Nc1cccc(-c2cccc(Cl)c2)c1)C1CCN(C(=O)C2CCOC2)CC1 (configuration not stated) | 71% (active)
59 | Cc1cccc(-c2cccc(CNC(=O)c3ccc(=O)[nH]n3)c2)c1 | 18.8%
60 | CCNc1nc(C(=O)N(C)Cc2ccc(Br)o2)cs1 | 8.37%
61 | O=[N+]([O-])c1cnc(Nc2ccc(O)cc2)c([N+](=O)[O-])c1 | inactive
62 | Cc1c(C2CCN(CCc3ccccc3)CC2)noc1-c1ccc(Cl)cc1 | 88.1% (active)
63 | Cc1sc2nc(-c3cccs3)nc(N3CCNC(C(N)=O)C3)c2c1C (configuration not stated) | 26%
64 | CC12CCC(CC1=NNc1nc3ccccc3o1)C2(C)C (configuration not stated) | 83.6% (active)
65 | Cc1ccc(CNC(=O)N(C)Cc2cccs2)cc1F | 74.8% (active)
66 | O=C(Nc1ccc(Oc2ccccc2F)cc1)C1CCN(C(=O)C2=CCCC2)CC1 | 90.8% (active)
67 | COc1ccc2c(c1)CCCN2Cc1ccc(C(N)=O)cc1 | 20.6%
68 | CCCCC(CC)CNc1ncnc2sccc12 (configuration not stated) | 59.1% (active)
69 | OCCn1c(CSc2nc3ccccc3o2)nc2ccc(Cl)cc21 | -42.1%
70 | FC(F)(F)c1ccc(N2CCN(C(=S)NC3CC3)CC2)nc1 | -12.1%
71 | COc1ccc2cc(C(=O)NNC(=O)c3ccccn3)c(C)nc2c1 | 0.1%
72 | O=C(Nc1ccc(-n2cccc2)cc1)C1=CN2CCN(Cc3cscn3)C(=O)N=C2O1 | 4.33%

— PubChem BioAssay AID1259343 (VanderVen Lab, College of Veterinary Medicine, Cornell …, 2017)
